Bioassay records as filed in PubChem BioAssay.
Most compounds without a hit are left out; they make up all but 28% or so of the library.
CYP2C19 activ – activators of human cytochrome P450 2C19 | recombinant CYP2C19, luciferin-H EGE luminescence; active compounds read high; 0 = fully inhibited enzyme, 1 = untreated enzyme | activation factor at 5 µM | 96,000 tested, under 10 active;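 active = activation factor of at least 2 at 5 µM in the primary screen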;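 also: 0 = wells with 2.5 mM tranylcypromine and 1 = vehicle-only wells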
CYP2C19 inh – blocks human cytochrome P450 2C19 | CYP2C19 Supersomes, luciferin-H EGE luminescence, 30 min | inhibition, % at 5 µM | 21% of 96,000 active | AID 778;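 active = CYP2C19 inhibition above a set limit at 5 µM in the primary screen, cut at about 50% in these data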;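 also: plate controls were negative control wells for no effect and 2.5 mM tranylcypromine positive control for full effect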
CYP2C9 activ – activators of human CYP2C9; P11712; 1.4% of 96,000 active; recombinant CYP2C9, luciferin-H conversion, luminescence; active compounds read high; factor 1 = untreated enzyme, 0 = blocked; activation factor at 5 µM; AID 1024;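 active = activation factor of 2 or more for CYP2C9 at a 5 µM dose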;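 also: 0 = sulfaphenazole-blocked wells and 1 = vehicle-only wells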
Target sequence (P11712 whole entry, looked up): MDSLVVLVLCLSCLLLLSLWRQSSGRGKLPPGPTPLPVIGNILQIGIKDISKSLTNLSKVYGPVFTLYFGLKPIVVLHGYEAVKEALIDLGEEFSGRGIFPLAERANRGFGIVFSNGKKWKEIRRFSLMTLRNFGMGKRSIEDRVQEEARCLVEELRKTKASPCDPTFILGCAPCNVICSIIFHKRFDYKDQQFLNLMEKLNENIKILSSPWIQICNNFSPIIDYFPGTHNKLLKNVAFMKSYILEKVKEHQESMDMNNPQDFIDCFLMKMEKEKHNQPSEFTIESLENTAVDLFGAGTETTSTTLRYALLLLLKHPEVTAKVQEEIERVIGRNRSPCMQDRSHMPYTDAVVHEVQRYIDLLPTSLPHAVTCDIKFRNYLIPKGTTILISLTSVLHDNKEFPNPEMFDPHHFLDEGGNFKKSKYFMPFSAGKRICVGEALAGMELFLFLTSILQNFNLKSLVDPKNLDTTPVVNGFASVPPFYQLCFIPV
PTK2B oligo ant – antagonists of human Pyk2 oligomerization. Q293 cells, Pyk2 FERM NanoBiT luminescence; active compounds read low. z-score (the deposit names both 25 µM and 10 µM). 0.83% of 99,000 active. Q14289;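 active = Z-score of -3 or lower, scaled per plate to the spread of control and sample wells; inactive = z-score above -3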;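 also: negative z-score means lost luminescence so less FERM oligomerization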
CYP2C9 inh – inhibitors of human CYP2C9; 20% of 96,000 active; CYP2C9 Supersomes, luciferin-H conversion, luminescence; P11712; inhibition, % at 5 µM;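 active = blocking of liver enzyme CYP2C9 beyond about 50% at 5 µM, limit read from the data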
Numbers without * were called inactive; · = no result given.

SMILES	CYP2C19 activ	CYP2C19 inh	CYP2C9 activ	PTK2B oligo ant	CYP2C9 inh
COc1ccc(C2C(C(=O)OCC3CCCO3)=C(C)NC3=C2C(=O)CC(c2ccco2)C3)cc1O (stereo unspecified)	0.8	18	0.7	-0.51	33
CCC(C)(C)n1nnnc1C(c1cc2ccc(OC)cc2[nH]c1=O)N1CCN(C2CCCCC2)CC1 (stereo unspecified)	1	-3	0.9	0.56	6
Nc1ccc(C(=O)OCCCc2nc3ccccc3[nH]2)cc1	0.5	51*	0.8	-0.26	19
Cc1ccc(-c2cc(-c3ccc(Cl)cc3)c(C#N)c(N)n2)o1	0.2	75*	0.4	-0.54	57*
O=C(NCc1ccco1)C(c1cccnc1)N(C(=O)Cn1nnc2ccccc21)c1ccccc1 (stereo unspecified)	0.5	51*	0.7	0.1	30
N#Cc1ccc(NC(=O)CCc2ccc(S(=O)(=O)N3CCOCC3)cc2)cc1	0.8	15	0.3	0.27	70*
CCCCN(Cc1ccccc1)S(=O)(=O)c1cc(Br)cc2c1N(C(C)=O)C(C)C2 (stereo unspecified)	0.6	38	0.1	-2.4	95*
CC1=[N+]([O-])C(C)(C)CC(C)(C)c2ccccc21	0.9	12	0.9	1	14
CCN(CC)Cc1c(O)ccc2c(-c3ccccc3)cc(=O)oc12	0.9	10	1.1	0	-10
O=C(CN1CCC(O)(c2ccc3c(c2)OCO3)CC1)OC1CCCCC1	0.5	54*	0.6	0.39	36
O=C(CN(Cc1ccccc1)C(=O)CCC(=O)Nc1ccccn1)NCc1ccco1	0.4	59*	0.7	0.74	28
Cc1cc(C)cc(COn2ccnc2)c1	0.3	69*	0.5	-0.51	46
COCCSc1ccccc1C(=O)N1CCOCC1	1.1	-13	1	0.79	5
COc1ccccc1OC(=O)c1cc(Cl)nc2ccccc12	0.9	14	0.3	0.73	75*
S=c1[nH]nc(-c2ccc(Br)o2)n1Cc1ccccc1	0.4	61*	0.4	1.6	60*
CCOP(=O)(c1ccc(N(C)C)cc1)C(O)c1ccccc1 (stereo unspecified)	0.7	34	1	2.5	4
COc1cc(OC)c(S(=O)(=O)N2CCCCC2)cc1S(=O)(=O)N1CCCCC1	0.4	64*	0.6	0.17	43
Cc1onc(-c2ccccc2Cl)c1C(=O)Nc1ccc2c(c1)OCO2	0.3	71*	0.5	-0.49	53*
CCC(NS(=O)(=O)c1ccc(C)cc1)C(=O)O (stereo unspecified)	1.2	-17	1.1	-0.13	-12
Cn1ncc2c(=O)n(CC(=O)NC34CC5CC(CC(C5)C3)C4)cnc21	1.1	-6	1.2	0.06	-21
COc1ccccc1NC(=O)CCn1cccc1	0.9	12	1.7	0.68	-72
CCCS(=O)(=O)N1CCCC(C(=O)N2CCC(Cc3ccccc3)CC2)C1 (stereo unspecified)	0.3	69*	0.5	-0.08	51*
Brc1ccc(NCc2nnc3n2CCCCC3)cc1	0.4	64*	1	0.32	1
COCCCNC(=O)CCNS(=O)(=O)c1ccc(C)cc1	0.9	5	1.1	0.21	-7
Cc1cc(C(=O)c2cnc(/N=C/N(C)C)s2)cc(C)c1O	0.6	41	2*	-1.3	-103
SMILES	CYP2C19 activ	CYP2C19 inh	CYP2C9 activ	PTK2B oligo ant	CYP2C9 inh
COc1cc(C(=O)Nc2nc(-c3cccs3)cs2)cc(OC)c1OC	1	4	1.3	-4.3*	-26
CCOc1cc(NC(=O)CC(C)C)c(OCC)cc1NC(=O)CCn1nnc2ccccc21	1	-2	1	0.31	2
COc1ccc(CC(=S)N2CCOCC2)cc1	0	96*	0.9	0.63	8
O=C(c1ccccc1F)N1CCN(Cc2cccc(Cl)c2)CC1	·	·	·	-0.75	·
O=C1C2C3C=CC(C3)C2C(=O)N1c1cccnc1 (stereo unspecified)	1.1	-10	1.1	-0.16	-10
CC(C/C=N/NC(=O)COc1cc(Cl)ccc1Cl)c1ccccc1 (stereo unspecified)	0.3	70*	0.9	0.9	11
COc1ccc(NC(=O)CN(c2cccc(F)c2)S(C)(=O)=O)cc1OC	0.5	47	0.6	-0.27	40
CCOC(=O)COc1ccccc1-c1ccno1	0.6	39	0.9	0.45	11
Cc1ccc(-c2nc(CSCC(=O)N3CCCC3)c(C)o2)cc1	0.9	10	0.8	0.87	18
CC(=O)NCCn1c(SCc2cc(=O)n3cc(Cl)ccc3n2)nc2ccccc2c1=O	1	1	0.6	-0.52	44
c1ccc2nc(-c3ccncc3)ccc2c1	0.3	68*	0.6	1.1	36
COc1ccc2c(c1OC)C(=O)N1N=C(c3ccc(O)cc3)CC21 (stereo unspecified)	1	0	2.4*	-0.5	-144
COc1cccc(-c2cnc(NCc3cc(Cl)ccc3O)n2C)c1	0	99*	0	0.52	98*
CCOC(=O)c1sc(=S)n(-c2ccccc2)c1SC	0.4	58*	0.5	-0.34	48
COC(=O)c1cn(CCOc2ccc(C)cc2)c2ccccc12	0.3	69*	0.3	-1.2	70*
COCCCn1c(Cc2ccccc2)nnc1SCC(=O)N1CCCCC1	0.9	14	0.6	1.1	38
O=C(CN1CCC(n2nnc3cc(F)ccc32)CC1)Nc1ccccc1N1CCOCC1	0	96*	0.1	-0.75	85*
Cc1ccccc1OCc1nnc(SCC(=O)NCc2ccccc2)n1C	1	1	1.4	-0.22	-41
COc1ccc(S(=O)(=O)Cc2ccc(C(=O)NC3CC3)o2)cc1	0.8	16	2.2*	·	-124
CN(C)S(=O)(=O)N(CC(=O)N1CCOCC1)c1ccccc1	1.1	-9	1.1	0.28	-6
O=C1NCN(c2ccccc2)C12CCN(c1nnnn1-c1ccccc1)CC2	0.4	58*	0.8	0.26	20
CCOC(=O)c1[nH]c2ccc(F)cc2c1NC(=O)CN1CCc2cc(OC)c(OC)cc2C1	0.3	68*	0.2	·	81*
c1ccc(-c2n[nH]c(-c3ccccn3)n2)nc1	0.3	67*	0.9	-0.27	14
Nc1nnnn1/N=C/c1cccc(Oc2ccccc2)c1	0.4	56*	0.9	0.12	8
Cc1noc(C)c1CSc1nnnn1-c1ccc(Cl)cc1	0	99*	0.4	-0.12	58*
CCOC(=O)Nc1cccc(C(=O)O)c1	·	·	·	0.27	·
C=CCn1c(CCNC(=O)c2cccs2)nnc1SCC(=O)Nc1cccc(Cl)c1C	0.8	16	0.5	0.82	45
COc1ccccc1N1CCN(Cc2ccsc2)CC1	0.6	40	0.9	-0.21	9
